Shown is part of a subset that was picked to be rich in hits.
Pf Dd2 inh: blocks in vitro growth of P. falciparum Dd2; AID 1347417; P. falciparum Dd2 growth, SYBR Green, 72 h; Potency, µM (doses to about 28.9 µM), for inactives: at the highest dose activity, negative = inhibition, hits mostly inhibitors; hit rate 4.3% among 120,000; active means well fitted inhibition curve with a large enough effect;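 further: plate controls were DMSO vehicle for no effect and reference drug for full effect; nearly all actives have a fitted effect of over 65% in size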
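Readout: SYBR Green fluorescence, 485 nm excitation, 535 nm emission, after ~16 h lysis at 37C. Before that, Dd2-infected red cells (2.5% hematocrit) grew 72 h with compound, 29 uM top final concentration.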
An asterisk follows results filed as active; i = inactive; [ ] = remark or other dose. Potency means the concentration at half of the fitted maximal effect.

SMILES	Pf Dd2 inh
CN(C)C(=O)C1CN(C(=O)NCc2ccc(F)cc2)CC12CCOCC2 (stereo not drawn)	23.6%
O=C1NCCCCCCN(Cc2ccncc2)[C@@H]2CN(S(=O)(=O)c3ccc4c(c3)CCC4)CC[C@H]12	2.82µM*
COc1cccc(-c2cc(C(=O)Nc3cc(Cl)ccc3O)on2)c1	1µM*
CC(C)c1noc(-c2cccn3c(CNC(=O)c4ccccc4Cl)nnc23)n1	i
CCOC(=O)C1CCN(C(=O)C2CCc3nc(N4CCN(C(C)=O)CC4)sc3C2)CC1 (stereo not drawn)	i
COCCCNc1ncnc2c1CN(C1CCC1)C(=O)CN2C	4.5%
COc1ccc(NC(=O)NCC2CCN(Cc3ccccc3F)CC2)c(OC)c1	10.7%
O=C(Nc1ccc2c(N3CCOCC3)ncnc2c1)c1cccc(Br)c1	0.891µM*
COc1ccc(Nc2oc(-c3ccc(COc4ccccc4)o3)nc2C#N)cc1	-4.9%
Cc1ccc(Cn2cc(S(=O)(=O)c3cccc(C)c3)c(=O)c3cc(F)c(N4CCOCC4)cc32)cc1	10µM*
O=C(CC1C(=O)NCCN1CC(c1ccccc1)c1ccccc1)NCc1ccon1 (stereo not drawn)	-24.3%
COCC1CN(C(=O)c2cccc(Br)c2)CC12CCNCC2 (stereo not drawn)	i
COC[C@@]12CC[C@@H](N3CCOCC3)C[C@H]1CCN(Cc1cnc(N(C)C)nc1)C2	i
O=C1Cc2c(-c3cccc(C(F)(F)F)c3)n[nH]c2CN1CCc1ccncc1	-5.5%[44.1 µM]
COc1ccc(C(=O)c2cn(Cc3cccc(C)c3)c3cc4c(cc3c2=O)OCO4)cc1	-7.3%
CCn1cc(S(=O)(=O)N2CCCCC2c2noc(COCCOC)n2)cn1 (stereo not drawn)	11.2%
CC(C)n1cc2cc(C(=O)O)sc2c1	18.9%
Clc1cccc(-c2ccc(CNc3ncncn3)o2)c1	-14.4%
Fc1ccc(-c2nnc3ccc(NCCc4ccccc4)nn23)nc1	-26.3%[44.1 µM]
COCC1(CNC(=O)c2cccnc2)C[C@@H](O)[C@@H](O)C1 (stereo partly drawn)	-22.6%[44.1 µM]
COCC(=O)Nc1ccc(-c2noc([C@@H]3CCCN3Cc3ncc[nH]3)n2)cn1	-22.7%[44.1 µM]
O=C(NC1CCN(C(=O)N2CC3CC(C2)[C@H]2CCCC(=O)N2C3)CC1)C1CCCC1 (stereo partly drawn)	-24.7%
Cc1nc(N2CCC(C(=O)NCc3cccc(Cl)c3)CC2)cc(C(F)(F)F)n1	2.6%
Cc1ccc(CN2CCC3(CC2)COc2ccccc2CN3)cc1	6.31µM*
CCCOc1ccc(CN2C[C@@H]3C(=O)N(CCOC)C(=O)[C@@H]3C2)cc1	204.4%
SMILES	Pf Dd2 inh
CCN(C1CCOCC1)C1CN(C(=O)c2cccs2)C1	-19.1%
COc1ccc(-c2nn3c(=O)cc(CN4CCN(C(=O)/C=C/c5ccccc5)CC4)nc3s2)cc1	-19.8%
CC1(c2ccccc2)N(Cc2ccccc2C#N)C(=O)OC12CCN(c1ccncc1)CC2 (stereo not drawn)	11.2µM*
Cc1ccc(-c2nnc(C3CN(C(=O)Cc4ccccc4C)CC34CCOCC4)o2)cc1 (stereo not drawn)	i
COc1ccc(N2CC3(COCC2=O)CN(c2ccc(C(F)(F)F)cn2)C3)cn1	i
CCCn1cc(C2CCN(S(=O)(=O)c3ccccc3Cl)CC2)c2ccccc21	-1.3%
Cc1ccc2nccc(C(=O)N3CCn4nc(C(=O)N5CCCC5)cc4C3)c2c1	-3.1%
Cc1[nH]cnc1CN1CCCC(C(=O)Nc2ccc(-c3cccc(F)c3)cc2)C1 (stereo not drawn)	10µM*
COc1ccc(CNC(=O)c2c(OC)cc(=O)n3c2CCCC3)c(OC)c1	-15.4%
O=S(=O)(NCCc1noc(-c2ccccc2)n1)c1ccc(Cl)cc1	i
COc1ccc(-c2noc(CC3CCN(C(=O)Cc4ccsc4)CC3)n2)cc1	i
Cc1cccc(C)c1OCCn1c(C2CC(=O)N(Cc3ccc(F)cc3)C2)nc2ccccc21 (stereo not drawn)	2.51µM*
COc1ncccc1-c1ncc2c(n1)OCCN(c1cccc(C(F)(F)F)c1)C2=O	-9.2%[44.1 µM]
Cc1cccc(OCC(=O)N(Cc2ccc(C(C)(C)C)cc2)Cc2ccco2)c1	11.2µM*
COc1ccc(C(=O)N2CCC(Cc3nc(-c4ccccc4)no3)CC2)cc1F	i
OCC1CN(C2CCC2)CC12CCN(Cc1cc(F)c(F)c(F)c1)CC2 (stereo not drawn)	-11.6%
O=C1c2[nH]nc(-c3ccccc3O)c2C(c2ccccc2F)N1Cc1cccnc1 (stereo not drawn)	10.4%
Cn1ccc2c(C(=O)NCc3cccnc3)nc(-c3ccccc3C#N)cc21	i
N#Cc1cc(CN2CCCC(C(=O)Nc3cccc(-c4ccc(F)cc4)c3)C2)c[nH]1 (stereo not drawn)	10µM*
CN1CC2(CCN(C(=O)c3ccccc3-c3nn[nH]n3)CC2)CC1C(=O)O (stereo not drawn)	2.0%
COc1ccc2c(c1)-c1nc(NC(=O)c3ccccc3F)sc1CC2	-16.2%
CCc1noc(-c2cn(C3CCN(C(=O)c4ccc5[nH]ccc5c4)CC3)nn2)n1	-6.9%
O=C(NC1CCCCC1)[C@@H]1Cc2nc[nH]c2CN1Cc1ccc(Cl)cc1	12.6µM*
CC(C)(C)C(=O)Nc1cccc(-c2cn3cccnc3n2)c1	-5.6%
CC(=O)NC[C@@H]1C=C(C)[C@H](Cc2nnc(-c3cncn3C)o2)C[C@H]1C(C)C	0.4%[44.1 µM]
SMILES	Pf Dd2 inh
COc1ccccc1C(=O)NC1CCN(c2nnc3ccccn23)CC1	i
Cc1nc(-c2ccccc2)n(Cc2ccc(F)c(F)c2)c(=O)c1CCO	i
CC(=O)N[C@H]1CC[C@]2(C)CC[C@@H](C(C)C(=O)NC3CC3)[C@H](O)[C@H]2[C@@H]1C (stereo partly drawn)	2.8%[44.1 µM]
Cc1ccc(-n2ncc(C(=O)NCCCN3CCN(C)CC3)c2C2CCN(C(=O)OC(C)(C)C)CC2)c(C)c1	i
CC1=C[C@@H](CNC(=O)Cc2ccccc2)[C@H](C(C)C)C[C@H]1Cc1nc2ccncc2[nH]1	-9.7%[44.1 µM]
COC1CCN(S(=O)(=O)N2CCCC(C)(c3ccccc3)C2)CC1 (stereo not drawn)	3.7%
CCCC1(CO)CCCN(Cc2nnc(-c3cccnc3)o2)C1 (stereo not drawn)	-4.1%
COc1ccc(CNC(=O)c2cc3cn(C4CC4)cc3s2)cc1OC	i
COc1ccc(C(=O)NC2CCN(c3cc(-c4ccccc4)[nH]n3)C2)c(C)c1 (stereo not drawn)	i
COc1ccccc1Cc1nc2ccccc2nc1SCC(=O)NCc1ccccc1Cl	0.891µM*
COc1ccc(-c2nc(C)nc3c2CN(C(=O)c2ccccn2)CC3)cc1	2.6%
COc1cccc(CN2CCc3c(cc(C(=O)N(C)C)n3C)C2)c1	-15.5%
CCC(NCc1c(C(=O)N2CCCCCC2)nc2cc(C)ccn12)c1ccc(C)cc1 (stereo not drawn)	10µM*
CCN1c2cc(C(=O)NCc3ccccc3)ccc2C(=O)N2CCCCC21 (stereo not drawn)	-4.3%
CCOc1ccc(NC(=O)Cn2c(N3CCC(C)CC3)nc(C)cc2=O)cc1	-15.1%
